# According to ChEMBL document CHEMBL2218924, “A broad activity screen in support of a chemogenomic map for kinase signalling research and drug discovery” (Biochem J, 2013):
# Legend:
# [1] = target: Serine/threonine-protein kinase WNK2 (Homo sapiens) (UniProt Q9Y3S1); settings: at 10 µM
# [2] = target: Serine/threonine-protein kinase WNK3 (Homo sapiens) (UniProt Q9BYP7); settings: at 1 µM
# [3] = target: Serine/threonine-protein kinase WNK3 (Homo sapiens) (UniProt Q9BYP7); settings: at 10 µM
# [4] = target: Tyrosine-protein kinase Yes (Homo sapiens) (UniProt P07947); settings: at 1 µM
# Tyrosine-protein kinase Yes (Homo sapiens), sequence (P07947 2-543 limits assumed): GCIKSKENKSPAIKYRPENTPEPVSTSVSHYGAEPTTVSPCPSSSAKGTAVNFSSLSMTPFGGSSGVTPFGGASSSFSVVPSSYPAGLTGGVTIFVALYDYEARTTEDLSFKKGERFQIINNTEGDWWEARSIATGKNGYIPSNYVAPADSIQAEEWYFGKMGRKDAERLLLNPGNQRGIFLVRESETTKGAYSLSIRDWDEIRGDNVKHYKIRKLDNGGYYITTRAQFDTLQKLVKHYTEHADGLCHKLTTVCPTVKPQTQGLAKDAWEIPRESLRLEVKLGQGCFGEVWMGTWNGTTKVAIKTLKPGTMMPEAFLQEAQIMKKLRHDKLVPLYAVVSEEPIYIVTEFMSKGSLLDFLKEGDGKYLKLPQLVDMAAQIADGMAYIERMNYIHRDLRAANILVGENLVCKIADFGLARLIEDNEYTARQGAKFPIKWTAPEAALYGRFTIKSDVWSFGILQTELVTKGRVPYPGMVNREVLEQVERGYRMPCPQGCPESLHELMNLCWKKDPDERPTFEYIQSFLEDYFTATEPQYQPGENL
# [5] = target: Tyrosine-protein kinase Yes (Homo sapiens) (UniProt P07947); settings: at 10 µM
# [6] = target: T1, Tyrosine-protein kinase ZAP-70 (Homo sapiens) (UniProt P43403); settings: at 1 µM
# T1 sequence (whole entry): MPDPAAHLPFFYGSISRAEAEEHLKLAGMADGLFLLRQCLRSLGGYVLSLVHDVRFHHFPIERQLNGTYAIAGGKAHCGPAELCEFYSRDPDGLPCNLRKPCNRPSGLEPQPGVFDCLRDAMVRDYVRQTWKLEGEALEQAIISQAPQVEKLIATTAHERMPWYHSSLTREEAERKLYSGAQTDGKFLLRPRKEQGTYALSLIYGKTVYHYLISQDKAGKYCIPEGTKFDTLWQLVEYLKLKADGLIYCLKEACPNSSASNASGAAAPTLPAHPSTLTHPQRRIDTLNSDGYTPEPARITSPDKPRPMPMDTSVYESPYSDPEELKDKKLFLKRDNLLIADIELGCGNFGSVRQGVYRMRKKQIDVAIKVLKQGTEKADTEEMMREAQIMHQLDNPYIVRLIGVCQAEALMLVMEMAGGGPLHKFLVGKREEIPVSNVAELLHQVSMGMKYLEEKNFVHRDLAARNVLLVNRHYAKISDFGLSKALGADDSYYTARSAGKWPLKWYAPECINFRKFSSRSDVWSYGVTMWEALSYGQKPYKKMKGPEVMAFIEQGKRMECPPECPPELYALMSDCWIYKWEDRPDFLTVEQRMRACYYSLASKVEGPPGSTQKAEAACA
# [7] = target: Death-associated protein kinase 3 (Homo sapiens) (UniProt O43293); settings: at 1 µM
# Death-associated protein kinase 3 (Homo sapiens), sequence (O43293 whole entry, looked up): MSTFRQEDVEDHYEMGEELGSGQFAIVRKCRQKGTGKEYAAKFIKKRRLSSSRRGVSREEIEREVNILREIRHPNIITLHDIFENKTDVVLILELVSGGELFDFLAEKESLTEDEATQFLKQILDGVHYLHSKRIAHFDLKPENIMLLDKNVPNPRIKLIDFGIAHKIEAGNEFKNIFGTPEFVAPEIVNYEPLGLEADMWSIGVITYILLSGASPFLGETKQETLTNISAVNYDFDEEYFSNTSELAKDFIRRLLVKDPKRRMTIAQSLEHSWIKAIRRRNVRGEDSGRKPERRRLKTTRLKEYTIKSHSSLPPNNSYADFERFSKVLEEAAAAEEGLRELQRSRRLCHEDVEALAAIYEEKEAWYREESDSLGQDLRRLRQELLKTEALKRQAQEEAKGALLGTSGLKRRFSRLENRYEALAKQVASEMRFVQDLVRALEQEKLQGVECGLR
# [8] = target: Death-associated protein kinase 3 (Homo sapiens) (UniProt O43293); settings: at 10 µM
# [9] = target: RAF proto-oncogene serine/threonine-protein kinase (Homo sapiens) (UniProt P04049); settings: at 1 µM
# [10] = target: RAF proto-oncogene serine/threonine-protein kinase (Homo sapiens) (UniProt P04049); settings: at 10 µM
# [11] = target: Mast/stem cell growth factor receptor Kit (Homo sapiens) (UniProt P10721); settings: at 1 µM
# Mast/stem cell growth factor receptor Kit (Homo sapiens), sequence (P10721 whole entry): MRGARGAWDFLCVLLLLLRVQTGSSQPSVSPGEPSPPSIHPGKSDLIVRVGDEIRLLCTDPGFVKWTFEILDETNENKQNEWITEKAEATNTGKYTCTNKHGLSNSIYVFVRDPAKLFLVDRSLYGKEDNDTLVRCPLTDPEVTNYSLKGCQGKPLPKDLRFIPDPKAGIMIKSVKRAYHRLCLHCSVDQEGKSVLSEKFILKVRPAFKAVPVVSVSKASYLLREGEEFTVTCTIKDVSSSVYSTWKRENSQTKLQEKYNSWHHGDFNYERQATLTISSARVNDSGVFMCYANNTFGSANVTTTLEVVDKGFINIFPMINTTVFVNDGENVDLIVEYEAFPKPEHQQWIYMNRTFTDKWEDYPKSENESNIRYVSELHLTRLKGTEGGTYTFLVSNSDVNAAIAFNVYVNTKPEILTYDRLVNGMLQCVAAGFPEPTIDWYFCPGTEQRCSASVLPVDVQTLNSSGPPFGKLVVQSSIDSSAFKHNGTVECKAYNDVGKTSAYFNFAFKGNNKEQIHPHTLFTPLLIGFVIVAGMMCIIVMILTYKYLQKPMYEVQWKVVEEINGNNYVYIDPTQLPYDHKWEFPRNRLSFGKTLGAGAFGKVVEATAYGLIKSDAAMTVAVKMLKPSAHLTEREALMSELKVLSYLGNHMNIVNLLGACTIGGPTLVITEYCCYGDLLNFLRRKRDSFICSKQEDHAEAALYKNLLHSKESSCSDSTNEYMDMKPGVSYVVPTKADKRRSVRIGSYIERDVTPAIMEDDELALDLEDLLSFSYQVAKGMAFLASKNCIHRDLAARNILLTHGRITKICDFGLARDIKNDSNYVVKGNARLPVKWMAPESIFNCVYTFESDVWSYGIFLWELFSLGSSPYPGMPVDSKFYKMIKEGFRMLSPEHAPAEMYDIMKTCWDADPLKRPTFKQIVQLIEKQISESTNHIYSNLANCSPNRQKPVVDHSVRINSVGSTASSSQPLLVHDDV
# [12] = target: Mast/stem cell growth factor receptor Kit (Homo sapiens) (UniProt P10721); settings: at 10 µM
# [13] = target: Proto-oncogene tyrosine-protein kinase Src (Homo sapiens) (UniProt P12931); settings: at 1 µM
# Proto-oncogene tyrosine-protein kinase Src (Homo sapiens), sequence (P12931 2-536 limits assumed): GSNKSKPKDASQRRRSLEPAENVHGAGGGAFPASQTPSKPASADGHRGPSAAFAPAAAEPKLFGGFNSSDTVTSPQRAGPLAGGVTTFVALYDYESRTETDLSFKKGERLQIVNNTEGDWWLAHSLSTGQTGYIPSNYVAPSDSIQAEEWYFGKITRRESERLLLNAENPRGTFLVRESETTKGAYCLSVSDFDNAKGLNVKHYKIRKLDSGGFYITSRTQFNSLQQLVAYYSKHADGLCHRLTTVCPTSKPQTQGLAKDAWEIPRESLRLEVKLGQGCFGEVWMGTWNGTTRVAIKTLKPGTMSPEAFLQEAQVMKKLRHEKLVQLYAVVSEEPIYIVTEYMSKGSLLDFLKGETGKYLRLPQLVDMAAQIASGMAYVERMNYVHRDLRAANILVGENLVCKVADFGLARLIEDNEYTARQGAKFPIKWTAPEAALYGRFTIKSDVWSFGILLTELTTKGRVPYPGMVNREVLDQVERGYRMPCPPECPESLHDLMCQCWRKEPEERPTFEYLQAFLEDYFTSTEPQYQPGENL
# [14] = target: Proto-oncogene tyrosine-protein kinase Src (Homo sapiens) (UniProt P12931); settings: at 10 µM
# [15] = target: T2, Eukaryotic elongation factor 2 kinase (Homo sapiens) (UniProt O00418); settings: at 1 µM
# T2 sequence (whole entry): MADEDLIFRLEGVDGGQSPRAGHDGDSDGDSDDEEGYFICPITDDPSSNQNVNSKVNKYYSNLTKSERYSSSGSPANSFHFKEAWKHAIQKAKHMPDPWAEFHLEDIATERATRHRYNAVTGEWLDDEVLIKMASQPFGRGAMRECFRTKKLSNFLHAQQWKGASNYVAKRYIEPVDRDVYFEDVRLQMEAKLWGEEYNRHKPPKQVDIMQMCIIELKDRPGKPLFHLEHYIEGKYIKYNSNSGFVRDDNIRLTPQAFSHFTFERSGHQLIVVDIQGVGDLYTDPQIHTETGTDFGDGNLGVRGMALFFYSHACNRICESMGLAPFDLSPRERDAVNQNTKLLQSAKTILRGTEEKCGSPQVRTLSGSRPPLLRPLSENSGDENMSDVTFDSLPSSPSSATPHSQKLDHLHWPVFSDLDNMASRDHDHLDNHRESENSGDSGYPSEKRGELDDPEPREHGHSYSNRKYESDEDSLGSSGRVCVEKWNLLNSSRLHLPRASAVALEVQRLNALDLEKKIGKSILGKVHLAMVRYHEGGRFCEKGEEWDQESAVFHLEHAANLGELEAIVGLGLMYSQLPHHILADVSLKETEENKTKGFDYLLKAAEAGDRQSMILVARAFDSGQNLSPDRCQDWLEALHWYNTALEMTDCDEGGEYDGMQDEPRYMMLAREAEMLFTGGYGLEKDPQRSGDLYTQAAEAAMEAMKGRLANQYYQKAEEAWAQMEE
# [16] = target: T2, Eukaryotic elongation factor 2 kinase (Homo sapiens); settings: at 10 µM
# [17] = target: Serine/threonine-protein kinase mTOR (Homo sapiens) (UniProt P42345); settings: at 1 µM
# [18] = target: Serine/threonine-protein kinase mTOR (Homo sapiens) (UniProt P42345); settings: at 10 µM
# [19] = target: Serine/threonine-protein kinase mTOR (Homo sapiens) (UniProt P42345); settings: at 1 µM; remark: listed apart in the source
# [20] = target: Serine/threonine-protein kinase mTOR (Homo sapiens) (UniProt P42345); settings: at 10 µM; remark: listed apart in the source
# Serine/threonine-protein kinase WNK2 (Homo sapiens), sequence (Q9Y3S1 whole entry): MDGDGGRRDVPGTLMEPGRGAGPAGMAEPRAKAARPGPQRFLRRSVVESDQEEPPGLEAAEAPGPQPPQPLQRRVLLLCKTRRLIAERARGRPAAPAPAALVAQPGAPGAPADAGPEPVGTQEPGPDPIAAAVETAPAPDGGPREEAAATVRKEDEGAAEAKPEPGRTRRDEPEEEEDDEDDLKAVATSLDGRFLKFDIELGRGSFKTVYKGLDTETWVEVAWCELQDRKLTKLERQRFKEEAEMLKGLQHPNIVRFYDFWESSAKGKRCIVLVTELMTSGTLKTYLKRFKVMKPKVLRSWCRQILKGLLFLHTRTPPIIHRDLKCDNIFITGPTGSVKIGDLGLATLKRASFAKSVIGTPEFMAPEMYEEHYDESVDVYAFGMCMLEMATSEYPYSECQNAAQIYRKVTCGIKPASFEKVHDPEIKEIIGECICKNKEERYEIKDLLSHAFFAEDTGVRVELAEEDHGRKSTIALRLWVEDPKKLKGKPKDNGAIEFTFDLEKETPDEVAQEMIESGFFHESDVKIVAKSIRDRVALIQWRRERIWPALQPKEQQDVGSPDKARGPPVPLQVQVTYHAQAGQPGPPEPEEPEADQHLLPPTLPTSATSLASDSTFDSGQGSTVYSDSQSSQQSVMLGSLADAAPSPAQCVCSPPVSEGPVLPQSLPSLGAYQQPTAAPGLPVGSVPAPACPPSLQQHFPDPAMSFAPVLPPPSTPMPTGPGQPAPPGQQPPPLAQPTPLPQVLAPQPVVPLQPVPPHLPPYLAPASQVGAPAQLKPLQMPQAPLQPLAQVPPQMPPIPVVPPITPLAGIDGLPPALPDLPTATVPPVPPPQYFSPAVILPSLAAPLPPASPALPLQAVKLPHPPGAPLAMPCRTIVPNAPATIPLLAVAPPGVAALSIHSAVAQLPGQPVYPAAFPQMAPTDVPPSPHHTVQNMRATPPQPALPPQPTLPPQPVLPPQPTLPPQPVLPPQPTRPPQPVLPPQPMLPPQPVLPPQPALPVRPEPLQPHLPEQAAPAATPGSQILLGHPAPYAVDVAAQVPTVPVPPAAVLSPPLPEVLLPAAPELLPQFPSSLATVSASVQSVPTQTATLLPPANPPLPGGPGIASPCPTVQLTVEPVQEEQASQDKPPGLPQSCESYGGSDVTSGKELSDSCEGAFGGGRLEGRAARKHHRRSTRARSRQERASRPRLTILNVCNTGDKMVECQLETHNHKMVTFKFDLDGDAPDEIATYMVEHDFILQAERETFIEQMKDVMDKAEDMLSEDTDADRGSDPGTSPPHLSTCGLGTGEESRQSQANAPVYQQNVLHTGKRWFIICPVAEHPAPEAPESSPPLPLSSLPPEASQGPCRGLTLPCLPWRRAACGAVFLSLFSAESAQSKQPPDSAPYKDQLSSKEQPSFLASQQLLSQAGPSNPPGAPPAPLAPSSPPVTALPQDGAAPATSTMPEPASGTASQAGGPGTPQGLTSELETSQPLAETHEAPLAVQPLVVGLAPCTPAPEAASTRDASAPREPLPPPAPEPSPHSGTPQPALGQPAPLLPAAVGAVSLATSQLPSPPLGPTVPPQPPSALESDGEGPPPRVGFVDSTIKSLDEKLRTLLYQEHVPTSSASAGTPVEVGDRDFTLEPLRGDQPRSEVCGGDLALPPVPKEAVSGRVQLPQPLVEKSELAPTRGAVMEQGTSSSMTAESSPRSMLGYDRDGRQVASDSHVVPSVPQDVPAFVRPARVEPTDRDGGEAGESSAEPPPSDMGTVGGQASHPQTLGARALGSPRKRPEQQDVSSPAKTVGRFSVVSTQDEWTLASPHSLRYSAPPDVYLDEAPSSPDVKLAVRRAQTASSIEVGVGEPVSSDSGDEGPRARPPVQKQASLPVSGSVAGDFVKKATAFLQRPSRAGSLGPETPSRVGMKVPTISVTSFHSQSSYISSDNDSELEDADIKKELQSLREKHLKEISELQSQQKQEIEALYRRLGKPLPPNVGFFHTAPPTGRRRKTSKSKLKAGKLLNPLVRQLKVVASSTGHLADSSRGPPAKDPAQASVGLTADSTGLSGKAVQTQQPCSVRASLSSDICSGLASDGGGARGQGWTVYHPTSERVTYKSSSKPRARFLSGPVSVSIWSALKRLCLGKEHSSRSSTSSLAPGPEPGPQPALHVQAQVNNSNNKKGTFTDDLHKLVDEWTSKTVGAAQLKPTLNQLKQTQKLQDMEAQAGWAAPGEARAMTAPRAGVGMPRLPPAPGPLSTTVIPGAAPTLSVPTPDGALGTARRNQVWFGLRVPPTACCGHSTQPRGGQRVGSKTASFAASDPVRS
Compound,residual activity [1] [%],residual activity [2],residual activity [3] [%],residual activity [4] [%],residual activity [5] [%],residual activity [6] [%],residual activity [7] [%],residual activity [8] [%],residual activity [9] [%],residual activity [10] [%],residual activity [11] [%],residual activity [12] [%],residual activity [13] [%],residual activity [14] [%],residual activity [15],residual activity [16] [%],residual activity [17] [%],residual activity [18] [%],residual activity [19] [%],residual activity [20] [%]
CC(C)n1cnc2c(NCc3ccccc3)nc(NCCCO)nc21,89,105% (inactive),92,108,88,114,87,97,85,78,111,98,100,86,108% (inactive),98,109,114,116,104
O=C(Nc1cccc(Nc2cc(Nc3cccc(C(F)(F)F)c3)ncn2)c1)C1CC1,81,95% (inactive),85,76,60,97,89,112,91,87,106,100,110,64,–,–,105,105,104,102
O=C1c2ccccc2-[n+]2ccc3c([nH]c4ccccc43)c21,92,91% (inactive),93,113,86,128,73,78,71,73,106,97,111,91,–,–,103,103,116,101
CN(C)c1ccc(/C=C2\C(=O)Nc3ccccc32)cc1,76,117% (inactive),90,98,64,121,108,97,94,85,24,4,87,85,–,–,78,101,78,89
CNc1cc2c(Nc3cccc(Br)c3)ncnc2cn1,89,101% (inactive),91,67,45,99,84,88,80,91,110,106,86,78,–,–,105,104,100,107
COc1ccc(S(=O)(=O)N(CCO)c2ccccc2CN(C)C/C=C/c2ccc(Cl)cc2)cc1,88,100% (inactive),88,119,79,105,96,96,78,73,115,100,116,90,–,–,109,96,97,101
O=C(O)c1ccc2c3c1cccc3c(=O)n1c3ccccc3nc21,106,111% (inactive),97,118,103,113,60,14,83,89,122,119,120,95,–,–,105,59,98,39
O=C1NC(=O)/C(=C/c2ccc3c(c2)OC(F)(F)O3)S1,85,104% (inactive),98,117,116,116,102,98,92,101,116,102,91,106,85% (inactive),104,82,90,106,104
Oc1ccc(Nc2nc(-c3ccc(Cl)cc3)cs2)cc1,99,109% (inactive),91,123,92,115,110,133,84,84,110,76,116,93,–,–,102,83,103,106
Cn1cc(/C=C2\C(=O)Nc3ccc(S(N)(=O)=O)cc32)c2ccccc21,85,97% (inactive),75,8,2,107,106,90,91,100,69,17,49,25,–,–,106,99,104,102
O=Nc1c(-c2c(O)[nH]c3ccccc23)[nH]c2ccccc12,55,89% (inactive),60,17,0,79,81,37,89,66,20,2,35,5,109% (inactive),93,100,98,117,89
CC(=O)O/N=C1\C(=C2\C(=O)Nc3cc(Br)ccc32)Nc2ccccc21,92,101% (inactive),94,42,4,106,99,71,80,75,97,32,22,8,–,–,96,94,105,84
O=C1Nc2ccccc2/C1=C1/Nc2ccccc2/C1=N\OCCC(O)CO (stereo unspecified),40,76% (inactive),50,8,2,97,63,54,54,60,10,1,20,-2,–,–,113,96,112,110
O=C1NC(=O)c2c1c1c3ccccc3[nH]c1c1[nH]c3cc(Br)ccc3c21,85,85% (inactive),82,95,88,95,102,91,82,82,107,94,117,93,–,–,117,106,76,113
CCN(CC)CCCCN1c2ccccc2Oc2ccc(Cl)cc21,89,126% (inactive),104,106,94,113,99,109,93,100,121,107,81,109,104% (inactive),131,110,110,70,98
O=c1c2ccccc2[nH]c(=S)n1CCN1CCC(=C(c2ccc(F)cc2)c2ccc(F)cc2)CC1,94,116% (inactive),102,105,96,101,75,74,83,94,106,89,85,97,–,–,78,85,107,69
Oc1c2ccccc2c2c3c(cccc13)N=N2,77,87% (inactive),77,98,51,94,87,45,69,61,91,30,89,64,–,92,104,77,–,84
O=C1Nc2cc(Br)ccc2/C1=C1/Nc2ccccc2/C1=N\O,91,93% (inactive),93,1,4,97,38,18,77,68,18,21,2,3,94% (inactive),89,76,76,119,82
Cc1nc(-c2ccccc2)c(-c2ccncc2)o1,101,104% (inactive),100,121,99,127,106,94,60,40,124,98,113,81,–,–,109,103,116,94
CC(C)n1cnc2/c(=N/c3cccc(Cl)c3)nc(NCCO)[nH]c21,52,88% (inactive),57,27,2,98,103,93,70,31,108,94,54,7,–,–,114,96,82,101
N#C/C(=C(\N)Sc1ccc(N)cc1)c1ccccc1C(F)(F)F,89,93% (inactive),89,107,101,100,89,100,76,66,115,105,125,91,–,–,87,63,118,79
COc1cccc(-c2cc(=O)c3ccccc3o2)c1N,102,82% (inactive),100,123,106,137,105,101,85,86,114,114,113,87,–,–,92,93,86,51
Cc1nc2cc3nc(-c4cccs4)cnc3cc2n1C,94,124% (inactive),71,106,59,135,97,102,97,95,80,13,78,86,–,–,105,107,80,84
O=C1NC(=O)/C(=C\c2ccc3nccnc3c2)S1,65,83% (inactive),79,119,102,109,71,21,73,44,106,102,86,103,99% (inactive),91,46,51,90,36
O=C(Nc1cccc(Nc2nccc(Nc3cccc(C(F)(F)F)c3)n2)c1)C1CC1,50,90% (inactive),65,56,51,113,84,49,89,85,94,46,56,12,93% (inactive),101,79,83,71,84
Oc1n[nH]c2nnc(-c3c(-c4ccccc4)nn4ccccc34)cc12,86,92% (inactive),83,104,91,105,66,48,73,77,94,104,95,87,–,–,97,76,102,76
C[C@@H](N)[C@H]1CC[C@H](C(=O)Nc2ccncc2)CC1,90,106% (inactive),102,108,94,92,101,99,100,108,107,106,100,103,96% (inactive),–,105,99,109,117
